Test systems include ADCK1; AKT1; ATR; AURKA; BTK; CDK9; CLK1; CLK4; CSNK1A1; CSNK1E; CSNK1G1; CSNK1G3; DDX3X;DDX3Y; EPHB3; GRK6; HSP90B1; LYN; MAP2K1; MAP2K2; MAPK1; MAPK3; MCM5; MET; OPA1; PHKG2; PI4KA; PI4KB; PIK3CA; PIK3CB; PIM1; PIM3; PRKACA; PRKDC; RAB14; RAB5C; RPS6KA3; RPS6KA6; SKIV2L2; SLC25A5; TBK1; TEC; ULK3; VDAC3; ADCK3; PIK3CD; TAOK1.
Common to all, as to parameters: species or system human, MV4-11 + K-562 + COLO205 + SK-N-BE2 + OVCAR-8
Details in all cases: read-out: apparent Kd; compound concentrations:100 nM and 1000 nM (sheet 'Samples'); n = 1

A further experiment has as its system T1, T10.
T1 construct: gene NAT10

Structures are written as SMILES.

Take `Cc1cnc(Nc2ccc(F)cc2Cl)nc1-c1c[nH]c(C(=O)N[C@H](CO)c2cccc(Cl)c2)c1` [Vertex11e]: the potency estimated from few doses with ADCK1 was 1210 nM; in the experiment with AKT1, 1200 nM; in the experiment on ATR it was 890 nM; in the experiment with AURKA, 745 nM; in the experiment on BTK it was 880 nM; with CDK9, 1810 nM. The potency estimated from few doses in the experiment with CLK1 was 1150 nM; in the experiment on CLK4 it was 1250 nM; in the experiment with CSNK1A1, 969 nM; in the experiment on CSNK1E it was 1220 nM; in the experiment on CSNK1G1, 2060 nM; in the experiment with CSNK1G3, 1230 nM. Also, the potency estimated from few doses in the experiment with DDX3X;DDX3Y is 1220 nM; in the experiment with EPHB3, 2330 nM; in the experiment on GRK6, 1290 nM; in the experiment with HSP90B1, 1070 nM; in the experiment on LYN it was 1320 nM; in the experiment on MAP2K1 it was 1350 nM. Moreover, the potency estimated from few doses is 1430 nM with MAP2K2; 44.9 nM with MAPK1; 77.8 nM in the experiment with MAPK3; 1270 nM in the experiment on MCM5; 2320 nM in the experiment with MET; 802 nM with OPA1. The potency estimated from few doses with PHKG2 is 2480 nM; in the experiment with PI4KA it was 1380 nM; with PI4KB it was 59.2 nM; in the experiment with PIK3CA, 142 nM; with PIK3CB, 851 nM; in the experiment on PIM1, 939 nM. In addition, the potency estimated from few doses in the experiment on PIM3 was 340 nM; with PRKACA it was 1860 nM; in the experiment with PRKDC, 723 nM; in the experiment on RAB14, 655 nM; in the experiment on RAB5C, 1330 nM; in the experiment with RPS6KA3, 1540 nM. Also, the potency estimated from few doses is 628 nM with RPS6KA6; 1590 nM in the experiment on SKIV2L2; 1450 nM in the experiment with SLC25A5; 952 nM with T10; 1290 nM in the experiment with TBK1; 1320 nM in the experiment with TEC. The results for the potency estimated from few doses in the experiment with ULK3 and in the experiment with VDAC3 were 1530 nM and 1380 nM, respectively.
Regarding `COc1cc2ncn(-c3cc(OCC4CCCCC4)c(C(N)=O)s3)c2cc1OC` [GSK204559A], the potency estimated from few doses is 1060 nM with ADCK3, 190 nM with PIK3CD and 1460 nM in the experiment on TAOK1.

These data come from article PMC11062922 (Nature Chemical Biology, 2023).
